Molecules are shown by their SMILES. Inconclusive results are not listed. Calls of active or inactive are those of the source. Calls follow the shape of the dose curve; as a rule, active = well fitted inhibition curve with a large enough effect; inconclusive = small, poorly fitted or top-dose-only effect; inactive = no such curve, though single readings can be large or run the other way. Where a SMILES comes first, the peptide text is derived from it. The star is where a group is joined. AFC = O=c1cc(C(F)(F)F)c2ccc(N*)cc2o1

Chain of N-terminal Xaa-Pro-Lys N-methyltransferase 1 (Homo sapiens) (Q9BV86 whole entry, looked up): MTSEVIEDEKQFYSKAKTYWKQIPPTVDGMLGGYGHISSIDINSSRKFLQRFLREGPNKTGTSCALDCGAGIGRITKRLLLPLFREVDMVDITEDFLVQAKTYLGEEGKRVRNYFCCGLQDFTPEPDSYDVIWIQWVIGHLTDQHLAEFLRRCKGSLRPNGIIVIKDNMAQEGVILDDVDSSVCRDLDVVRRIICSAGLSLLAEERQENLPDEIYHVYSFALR

This test has as its target N-terminal Xaa-Pro-Lys N-methyltransferase 1 (Homo sapiens) (UniProt Q9BV86). Put plainly: Orthogonal qHTS for Inhibitors of N-terminal methyltransferase 1 (NTMT1): ThioGlo Assay. Particulars: NTMT1 SAHH-coupled ThioGlo fluorescence, 30 min; series mostly up to 84.5 µM; activity, negative = inhibition: at the top concentration. The essentials: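 125 nM NTMT1 pre-incubated 1 min at room temperature with titrated compounds, then 100 uM SAM, 10 uM SAHH and 15 uM ThioGlo3 (final) added. Fluorescence (ex 340/em 450 nm) read before and after 30 min in the dark, normalized to the initial background.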
Take `O=S(=O)(Cc1ccccc1)Nc1ccc(-c2ccc3c(cnn3-c3ccc(F)cc3)c2)c(C(F)(F)F)c1`: the “activity, negative = inhibition” value is -18.7% [at 114 µM] (inactive).

On to `COc1ccc2cc3c(NC(=O)c4ccco4)nn(C)c3nc2c1`, for which the Potency is 49.4 µM (active).

As to `Nc1ncnc2c1nc(N)n2[C@@H]1O[C@H](CO)[C@@H](O)[C@H]1O`, the Potency was 27.8 µM (active).

In the case of `COc1cc2c(NC3CCN(CC4CCCCC4)CC3)nc(N3CCCN(C)CC3)nc2cc1OCCCN1CCCCC1`, the Potency is 43.5 µM (active).

With `Cc1cccc(/C=C/c2ccccc2)n1`, the “activity, negative = inhibition” value is -27% (inactive).

Consider `COc1cc(N2CCC(O)CC2)ccc1Nc1nc(Nc2ccccc2S(=O)(=O)C(C)C)c2[nH]cnc2n1`, for which the Potency is 19.7 µM (active).

`CCOc1ccc(Nc2nc(-c3c(C)nc4ccccn34)cs2)cc1`: the Potency was 3.12 µM (active).

For the compound `Fc1ccccc1CNCc1ccc(-c2ccnc3[nH]ccc23)cc1`, the Potency was 49.4 µM (active).

`C#Cc1cccc(Nc2ncnc3cc(OC)c(OCCCCCCC(=O)NO)cc23)c1`: the Potency is 22.1 µM (active).

With `Cc1cc(C)nc(NC(=S)N2CCN(c3cccc(S(C)(=O)=O)c3)CC2)c1`, the Potency was 12.3 µM (active).

On to `CCn1c(=O)c(-c2ccn[nH]2)cc2c(C)nc(N)nc21`, for which the Potency was 49.4 µM (active).

For the compound `COc1cc(CCc2ccc(OCC=C(C)C)cc2)cc(OC)c1OC`, the “activity, negative = inhibition” value is -15% (inactive).

For the compound `CC(=O)N[C@@H](CC(C)C)C(=O)N[C@@H](CCC(=O)O)C(=O)N[C@@H](CCC(=O)O)C(=O)N[C@@H](CC(=O)O)C(=O)Nc1ccc2c(C(F)(F)F)cc(=O)oc2c1` (Ac-LEED-{AFC}), the Potency is 44.1 µM (active).

In the case of `COc1cc2c(NC3CCN(C4CCCCC4)CC3)nc(N3CCCCC3)nc2cc1OCCOCCN(C)C`, the Potency is 43.5 µM (active).

On to `C=Cc1c(C)c2cc3[nH]c(cc4nc(cc5nc(cc1[nH]2)C(C)=C5CCC(=O)O)C(CCC(=O)O)=C4C)c(C)c3C=C`, for which the Potency was 15.4 µM (active).

Take `COc1cc2nc(N3CCCC3)nc(NC3CC3)c2cc1OC`: the “activity, negative = inhibition” value is -17% (inactive).

In the case of `FC(F)(F)c1cccc(N2CCN(C(=S)Nc3ccccn3)CC2)c1`, the Potency was 1.54 µM (active).

Consider `COc1cc2c(NC3CCN(CC4CCCCC4)CC3)nc(N3CCCCC3)nc2cc1OCCOCCN(C)C`, for which the Potency is 12.3 µM (active).

As for `CC/C(=C(\c1ccccc1)c1ccc(OCCN(C)C)cc1)c1ccccc1`, the “activity, negative = inhibition” value is -30.2% [at 170 µM] (inactive).

These data come from PubChem BioAssay AID1645875 (National Center for Advancing Translational Sciences (NCATS), 2021).
